Source: PubChem BioAssay (NCI)
The panel holds about 83,000 compounds, 20% with a hit somewhere; the sample as a whole holds those more often.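 Values shown are percent growth following 48 h exposure of cells in 96-well plates to a single concentration of compound; below 10 was considered active.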 Values without a mark were called inactive. Calls of active or inactive are those of the source.

Test system: MCF7 breast
Experiment: NCI-60 one-dose screen, 48 h (100 = growth as untreated, 0 = no growth, -100 = all killed)
Conditions: 10 µM
Experimental: Growth inhibition of the MCF7 human tumor cell line is measured as a screen for anti-cancer activity. Cells are grown in 96 well plates and exposed to the test compound for 48 hours. Compounds are tested at a single concentration, which is 10^-5 M for most compounds. The reported endpoint is percent growth (GI% or GIPRCNT), where numbers from 0 - 100% represent growth inhibition, and numbers from -100% - 0 represent cell death. For example, a value of 40 represents 60% growth inhibition. A value of 0 means no net growth occurred over the course of the experiment. A value of -40 indicates 40% of cells at the beginning of the experiment died by the end of the experiment. A value of -100 means all cells are dead at the end of the experiment.
NCI-60 Human Tumor Cell Lines Screen was performed using the standard one-dose NCI protocol, which is described in more detail at https://dtp.cancer.gov/discovery_development/nci-60/default.htm.
Compounds with GIPRCNT values below 10 were considered active. Activity score was based on GIPRCNT using the following formula: […]
Score is 0 for GIPRCNT values of 100 or above, 50 for GIPRCNT values of 0, and 100 for GIPRCNT values of -100.

Structure (SMILES)	growth
O=C(Nc1cccc([N+](=O)[O-])c1)NN1CCCCCC1	100%
Cn1cnc([N+](=O)[O-])c1/C=C1\Oc2ccc(Cl)cc2C1=O	40.2%
COc1ccc(C(=O)c2sc3nc(-c4cccs4)ccc3c2N)cc1OC	24.7%
CCNC(=S)NN	5.44% (active)
COc1ccc(-c2nc(-c3ccccc3)c(-c3ccccc3)[nH]2)cc1OC1CCCC1	78.7%
COc1ccc(-c2nsc3c2NC(=O)CC3c2ccc(Cl)cc2)cc1 (stereo not given)	88.4%
COc1ccc(-c2cc(/C=C3\C(=O)Nc4cc(Cl)ccc43)[nH]n2)cc1OC	32.2%
O=C(CSc1nnc(-c2ccc(Cl)cc2)o1)c1ccccc1	102%
COc1ccc(C(=O)/C=C/c2cc(-c3ccc(OC)c(OC)c3)n[nH]2)cc1OC	4.18% (active)
CC1(C)CCc2cc(-c3ccn(S(=O)(=O)c4ccc(Cl)cc4)n3)ccc2O1	71.3%
Cc1ccc(/C(CS(=O)(=O)c2ccc(C)cc2)=N\O)cc1	91.3%
CCCCCCCCCCCCCC[n+]1ccc(C)cc1	0.934% (active)
Cn1c([N+](=O)[O-])cnc1C=C1C(=O)c2ccccc2C1=O	37.8%
O=C(/C=C/c1nnc2n(Cc3ccccc3)c(=O)c3c4c(sc3n12)CCCC4)c1ccccc1	64.3%
CC(=O)O[C@H]1CC[C@@]2(C)[C@@H](CC[C@@H]3[C@@H]2CC[C@]2(C)C=C(C=O)C[C@@H]32)C1	7.05% (active)
CN(C1c2ccccc2Oc2ccccc21)S(=O)(=O)c1cc(Cl)ccc1Cl	21.4%
CCc1nn2c(-c3cc(OC)c(OC)c(OC)c3)c(-c3cc(OC)c(OC)c(OC)c3)nc2s1	57.4%
CCOC(=O)Nc1ccc2c(c1)C(=O)N(CC)c1ccccc1O2	14.2%
S=C(Cc1ccc(-c2ccccc2)cc1)N1CCOCC1	95.3%
COc1cc(NS(C)(=O)=O)ccc1Nc1c2ccc(Cl)cc2nc2c(OC)cccc12	23.7%

Structure (SMILES)	growth
c1ccc(C2CCCCC2)c(OCCCCCN2CCNCC2)c1	-34.4% (active)
COc1cc(-c2cc(/C=C/C(C)=O)[nH]n2)cc(OC)c1OC	41%
N#Cc1ccc(-n2cnc(NC(=O)[C@H]3CCN(C#N)C3)c2)cc1	4.82% (active)
COc1cc(-c2nc3cc(Cl)c(Cl)cc3[nH]2)ccc1OCC(=O)NN	73.4%
CCOc1nc(-c2ccccc2)cc2c(O)c(C(=O)NCCCO)[nH]c(=O)c12	90.3%
Cc1ccc(/C=C2\CN(Cc3cn(CCNc4ccnc5cc(Cl)ccc45)nn3)C/C(=C\c3ccc(C)cc3)C2=O)cc1	-38.3% (active)
CCCCCCCCCCCCCCCC(=O)N1CCN(C)CC1	85%
CCOC(=O)C1=C(Nc2ccc(OC)cc2)C(N)=NC1=N	13.7%
O=C1/C(=C/c2ccc(O)cc2O)N=C2SCCCN12	108%
CNC(=O)c1cc(Oc2ccc(NC(=O)Nc3ccc(Cl)c(OC(C)C)c3)c(F)c2)ccn1	31%
CC(C)C[C@H](NC(=O)CCn1ccc2ccccc2c1=O)B(O)O	33.9%
O=C(NC1CCCC1)c1ccc(N2CCC(NCc3cccc(C(F)(F)F)c3)CC2)cc1	95.8%
CC[C@@]1(C(N)=O)CC2C=CC1C2 (stereo not given in full)	99.5%
Cc1cnc(C=O)c2cccc([N+](=O)[O-])c12	75.8%
CCOCC[P+](c1ccccc1)(c1ccccc1)c1ccccc1	31.1%
CC(C)C[C@H](NC(=O)Cn1ccc(Nc2ccccc2)cc1=O)B(O)O	28.2%
C[C@@H]1N=C(c2ccc(Br)cc2)Nc2nc3ccccn3c2C1=O	20.9%
CCN1CCOC1C(C)C (stereo not given)	101%
COc1ccccc1NC1=C(N2CCCCC2)C(=O)c2ccccc2C1=O	74.8%
O=C(NNC(=O)c1ccncc1)Nc1ccc([N+](=O)[O-])cc1	109%
